Screening data (PubChem)
Insulin prom inh = inhibitors of insulin promoter-driven GFP, primary screen, imaging, TRM-6 cells (human fetal islet line), eGFP reporter, cell count; reporter expression induced with tamoxifen; inhibition, % at 2 µM; 130,000 compounds, 0.9% hits;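 active = inhibition above the mean plus 3 SD, with well images judged a real hit on visual review, cut at about 60% in these data, passing the limit was not always enough; inconclusive = inhibition over the cutoff but images rejected on review; inactive = inhibition not above the cutoff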
Efa HMGR inh = inhibitors of E. faecalis class II HMGR, primary screen, biochemical, Enterococcus faecalis. purified E. faecalis HMGR, NADPH absorbance 340 nm kinetic. inhibition, % at 10 µM. 190,000 compounds, 0.41% hits;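 active = inhibition above a set limit, the median over all tested compounds plus 3 SD, cut at about 9.5% in these data; inconclusive = no clear call, values can overlap the other calls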;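 note: enzyme runs in reverse so mevalonate oxidation gives rising NADPH absorbance; 0% = complete reaction with DMSO and 100% = background rate lacking mevalonate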
Insulin prom up = insulin promoter activators in MIN6 cells, imaging, high-content screening, mouse beta cells. MIN6 insulin promoter-GFP reporter; hits give high values. z-score at 5 µM. 190,000 compounds, 0.3% hits. AID 1625, 2009;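 active = z-score above 3 at 5 µM with at least 500 cells counted in the well; inconclusive = wells under 500 cells, flagged as cytotoxic or low count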
Autophagy HCS = autophagy modulators in MEF cells, primary screen, imaging, high-content, MEF GFP-LC3; calls only at 10 µM (by protocol); MEF GFP-LC3 puncta imaging; test concentration mostly 10 µM; AID 463193, 2010; 190,000 compounds, 0.98% hits;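 active = percentage of spot-positive cells more than 3 SD above its plate mean, without a fluorescence outlier flag or 80% toxicity; inconclusive = no clear call, values can overlap the other calls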;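 note: spot-positive cell cutoff set from DMSO-treated cells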
Active calls of the source: *; i = inactive; ? = inconclusive; . = not tested or not shown; + = active, no number. Shown are actives, neighbours in structure and some others; about 1.9% of the full set was active somewhere.

SMILES	Insulin prom inh	Efa HMGR inh	Insulin prom up	Autophagy HCS
O=C1CN2C(=Nc3ccc(Cl)cc3C2c2ccccc2)CN1 (configuration not stated)	14	-4	-0.35	i
N#Cc1c(C(F)(F)F)cc(-c2ccccc2)[nH]c1=O	31	1	.	i
CN1CCN(CCCNC(=O)c2nnc(Cc3c(F)cccc3Cl)o2)CC1	-5	10*	0.14	i
CCOC(=O)c1ccc(NC(=O)Cn2nnc(-c3ccccc3F)n2)cc1	-11	-10	-1.1	i
CC(=O)Nc1ccc(C2(c3ccc(NC(C)=O)cc3)C(=O)Nc3ccccc32)cc1	44	-6	0.05	i
COc1cc(-c2nnc3n2N=C(c2ccccc2)CS3)cc(OC)c1OC	.	-2	-1.1	+
Cc1nc(CN(C)C(=O)c2ccccc2OC2CCN(S(C)(=O)=O)CC2)cs1	.	-3	-0.16	+
CCOc1ccc(Cn2c(=O)sc3ccccc32)cc1OC	.	.	1	.
Cc1c(C(=O)Nc2cccc(Cl)c2)c2ccccn2c1CCc1ccncc1	.	2	0.12	+
COc1ccc(Nc2nc(N3CCCC3)nc3ccccc23)c(OC)c1	35	-4	-1.8	+
S=c1[nH]nc(-c2n[nH]c3c2CCC3)n1/N=C/C=C/c1ccco1	.	.	-0.04	.
CCn1c(=O)cc(SCC(=O)Nc2ccc(C)cn2)c2ccccc21	.	-3	0.34	+
Cc1noc(NS(=O)(=O)c2ccc(NC(=O)Nc3ccc(Cl)c(Cl)c3)cc2)c1C	75*	-1	1	i
CC(C)(C)c1ccc(C(=O)NN2C(=O)CSC2=S)cc1	.	.	0.27	.
CCC(C(=O)Nc1cc(C)on1)c1ccccc1 (configuration not stated)	70*	-3	0.26	i
COc1cc(NC(=O)c2ccc(F)cc2)c(OC)cc1NC(=O)CN1CCOCC1	33	-3	.	+
COC(=O)c1sccc1NC(=O)CC1C(=O)NCCN1C(=O)c1ccc(N(C)C)cc1 (configuration not stated)	.	.	0.7	.
CCC(C)C(NC(=O)C1CCC(C)CC1)C(=O)NC1CCN(Cc2ccccc2)CC1 (configuration not stated)	.	-2	-0.04	i
Cc1ccc(NC(=S)NNC(=O)c2nnn(-c3ccccc3)c2C)cc1	36	-2	.	i
O=C(C1=NN(c2ccccc2)C2C(=O)N(c3cccc(Cl)c3)C(=O)C12)c1ccccc1 (configuration not stated)	-18	-5	3.2*	i
CC(=O)Oc1ccc2c(=O)c(/C=N/c3cc(=O)[nH]c(=S)[nH]3)coc2c1	.	.	-0.28	.
O=C(Nc1cccnc1)c1ccc(COc2ccccc2Br)o1	.	2	-0.57	+
COc1cc(C(=O)N/N=C/c2sccc2C)cc(OC)c1OC	-233	-6	-0.87	+
CCCCCCc1cc2cc(-c3nnc(-c4ccccc4OC)o3)c(=O)oc2cc1O	-22	-3	8.9*	?
CCC(=O)Nc1nonc1-c1nc2ccccc2n1Cc1cccc2ccccc12	-92	-7	.	+
SMILES	Insulin prom inh	Efa HMGR inh	Insulin prom up	Autophagy HCS
COC(=O)c1cccc(Oc2cccc(C(F)(F)F)c2)n1	.	-5	0.67	i
COc1ccccc1NC(=O)c1ccc2c(c1)nnn2C	-22	2	-0.09	i
Cc1c(C(=O)Nc2ccc(Cl)cc2)c2ccccn2c1C(=O)c1ccc(F)cc1	25	-2	0.05	+
COC(=O)/C=c1/s/c(=C(/C#N)C(=O)NCc2ccccc2)n(-c2ccccc2)c1=O	41	-6	0.07	i
Cc1cccc(OCCN2CSC(=S)N(C)C2)c1	.	0	-0.09	+
CCN1CCN(c2ccc(NC(=O)CCc3c(C)nc4c(-c5ccc(F)cc5)c(C)nn4c3C)cc2)CC1	-53	4	-0.68	i
O=C(NNc1ccc(Cl)cc1)c1c(F)cccc1Cl	.	.	-0.56	.
COc1ccccc1N1CCN(C/C(O)=C(\C#N)c2nc(-c3ccccc3)cs2)CC1	-42	-4	3.2*	i
CCOC(=O)c1c(C)[nH]c(C(=O)N/N=C\c2ccccc2Cl)c1C	.	-7	-0.12	+
COc1cc(OC)cc(C(=O)Nc2cccc(C(C)=O)c2)c1	25	4	3.5*	i
C#CCN1C(=O)S/C(=C/C=C/c2ccc(N(C)C)cc2)C1=O	-270	-3	-0.43	+
CO/N=C\CC(=O)Nc1ccc(Oc2ccccc2)cc1	.	-1	0.22	i
CC1CCC(C(C)C)C(OC(=O)COC(=O)c2cccn2C)C1 (configuration not stated)	36	2	-0.61	i
Cn1cnnc1SCC(=O)Nc1ncc(C(F)(F)F)cc1Cl	.	-6	0.07	i
CCNS(=O)(=O)c1ccc(CCC(=O)NCc2ccc(C)cc2)cc1	.	-2	-0.28	+
CCOc1ccc(S(=O)(=O)N(C)CCO)cc1-c1nc2c(C(C)(C)C)nn(C)c2c(=O)[nH]1	24	25*	-2.3	i
COc1cccc(N=c2oc3ccc(OC)cc3cc2-c2nc3ccccc3[nH]2)c1	50	-6	-0.58	i
Cn1nccc1C(=O)Nn1cnnc1	.	-7	-0.15	i
Cc1ccc(-c2nnc(Nc3ccc4c(c3)OCO4)c3ccccc23)cc1S(=O)(=O)NC(C)C	29	-1	-0.66	i
Cc1ccc(S(=O)(=O)Nc2cccc3cccnc23)cc1	12	-6	-0.14	+
CCCCCC(=O)Nc1ccc2oc(-c3cncc(Br)c3)nc2c1	-29	-3	1.4	+
OCCC1CN(Cc2cc3c(cc2Cl)OCO3)CCN1C1CCCCC1 (configuration not stated)	.	-6	-1.2	i
Cc1c(-n2c(-c3ccccc3)nc3ccccc3c2=O)c(=O)n(-c2ccccc2)n1C	-24	8	-0.14	i
C/C(=N\NC1=NCCN1)c1ccc(N)c([N+](=O)[O-])c1	.	.	0.57	.
Cc1nc2ccccc2nc1N1CCCCC1	.	-6	0.2	i
SMILES	Insulin prom inh	Efa HMGR inh	Insulin prom up	Autophagy HCS
CCOC(=O)c1[nH]c(C)c(/C(O)=C2\C(=O)C(=O)N(CCCN3CCOCC3)C2c2cccs2)c1C (configuration not stated)	.	.	-0.04	.
CC(NC(=O)/C(=C\c1ccco1)NC(=O)c1ccccc1Br)C(=O)O (configuration not stated)	.	10*	-0.53	i
Nc1nc(SCC(=O)Nc2ncc(C(F)(F)F)cc2Cl)n[nH]1	5	-1	0.65	i
CN(CC(O)Cn1cnc2c1c(=O)n(C)c(=O)n2C)c1ccccc1 (configuration not stated)	.	-4	0.08	+
O=C(COC(=O)CCSc1ccc(Cl)cc1)NCc1ccccc1Cl	67*	-5	-0.23	i
COc1ccc(CCNc2cc(N3CCN(C(=O)c4ccc(C)cc4)CC3)ccc2[N+](=O)[O-])cc1OC	44	-1	-1.9	i
COc1ccc(-n2c(O)c(C=Nc3ccccc3)c3ccccc3c2=O)cc1	-6	-3	-0.6	+
C=CCNc1nc(N2CCCC2)nc2ccccc12	79*	-6	-0.85	i
C#CCn1c(=NC(=O)c2ccc(S(=O)(=O)N3CCc4ccccc4C3)cc2)sc2cc(S(N)(=O)=O)ccc21	4	0	-0.17	+
